Consider 9 compounds from PubChem BioAssay (Tox21).

Inconclusive results are not listed. Active and inactive are the calls of the source. Unless noted, the call rests on the fitted dose curve; in most records, active means well fitted curve in the direction sought with a large enough effect in the repeat runs; inconclusive means weak or mixed curves; inactive means no such curve, though single readings can be large; an effect the other way counts as inactive or inconclusive.

The nature of experiment [1]: A CellTox Green Cytotoxicity Assay to monitor cytotoxicity in HepG2 cells - 0 hour (AID 1224882). Further: nearly all actives have a fitted effect of over 35% in size. Put shortly:
(§1)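 HepG2 cells were seeded together with the CellTox Green dye at 600 cells/well, left 5 h at 37 C/5% CO2, then given compounds in DMSO. Fluorescence from dye bound to dead-cell DNA was read repeatedly over 40 h of treatment at 37 C.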

The nature of experiment [2]: A CellTox Green Cytotoxicity Assay to monitor cytotoxicity in HepG2 cells - 32 hour (AID 1224883). Further: nearly all actives have a fitted effect of over 50% in size. Further: potency means the concentration at half of the fitted maximal effect. In short, it runs like this:
as §1

Experiment [3] in a line: A CellTox Green Cytotoxicity Assay to monitor cytotoxicity in HEK293 cells - 8 hour (AID 1224884). Further: nearly all actives have a fitted effect of over 35% in size. In short, it runs like this:
(§2)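 HEK293 cells premixed with CellTox Green dye were seeded at 600 cells/well and left 5 h at 37 C/5% CO2 before pin transfer of 23 nL compound in DMSO. Fluorescence from dye bound to dead-cell DNA was read during 40 h treatment.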

Experiment [4] can be described thus: qHTS RealTime-Glo MT Cell Viability Assay in HepG2 cells - 16 hour (AID 1224885). Further: nearly all actives have a fitted effect of over 50% in size. In short, it runs like this: (§3)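 Cell number in HepG2 cultures estimated from NanoLuc luminescence generated by metabolic reduction of a prosubstrate by living cells. The homogeneous, nonlytic format allowed repeated reads at 0, 8, 16, 24, 32 and 40 h of compound exposure.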
(In general: Quantitative high-throughput screening tests each substance at several concentrations.)

A short description of experiment [5]: qHTS RealTime-Glo MT Cell Viability Assay in HEK293 cells - 8 hour (AID 1224887). Further: top concentration of the series differs between compounds; nearly all actives have a fitted effect of over 50% in size. Put shortly: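 HEK293 cells mixed with RealTime-Glo reagents (NanoLuc plus cell-permeant prosubstrate) at 600 cells/well, preincubated 5 h at 37 C/5% CO2, then given 23 nL compound in DMSO. Nonlytic luminescence from viable cells was read at 0, 8, 16, 24, 32 and 40 h.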
Experiment [6] in a line: A CellTox Green Cytotoxicity Assay to monitor cytotoxicity in HEK293 cells - 16 hour (AID 1224888). Further: nearly all actives have a fitted effect of over 35% in size. Put shortly: as §2
The nature of experiment [7]: qHTS RealTime-Glo MT Cell Viability Assay in HepG2 cells - 0 hour (AID 1224889). Further: nearly all actives have a fitted effect of over 50% in size. Put shortly: as §3
A short description of experiment [8]: A CellTox Green Cytotoxicity Assay to monitor cytotoxicity in HepG2 cells - 8 hour (AID 1224890). Further: nearly all actives have a fitted effect of over 45% in size. Put shortly: as §1
The nature of experiment [9]: qHTS assay to identify small molecule antagonists of the estrogen receptor alpha (ER-alpha) signaling pathway using the BG1 cell line in the presence of 0.1 nM 17-beta-estradiol - cell viability counter screen (AID 1259241). Further: nearly all actives have a fitted effect of over 40% in size. In short, it runs like this: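 VM7Luc4E2 cells (endogenous full-length ER-alpha, 4xERE-luciferase), cultured 5 days in charcoal-stripped serum, exposed to compounds with 0.1 nM 17beta-estradiol (final) for 22 hr at 37C. Viability read in same wells as live-cell protease fluorescence after 30 min.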

Experiment [10] can be described thus: qHTS assay to identify small molecule antagonists of the androgen receptor (AR) signaling pathway using the MDA cell line in the presence of 0.5 nM R1881 - cell viability counter screen (AID 1259242). Further: nearly all actives have a fitted effect of over 45% in size. In short, it runs like this:
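MDA-kb2 cells (human breast carcinoma, stably carrying MMTV-luciferase reporter) were exposed to compounds with 0.5 nM R1881 (final) for 16 hr at 37C, 0% CO2; viability then read as live-cell protease fluorescence (CellTiter-Fluor, 30 min) in the same wells.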

Experiment [11] can be described thus: qHTS assay to identify small molecule HDAC inhibitors (AID 1259364). Further: top concentration of the series differs between compounds; nearly all actives have a fitted effect of over 45% in size. Put shortly:
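Wild-type HCT-116 cells were plated overnight, exposed to compounds for 2 h at 37 °C, then given HDAC-Glo class I/II luminogenic reagent for 30 min at room temperature before luminescence was read.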

Experiment [12] is described as follows: qHTS assay to identify small molecule HDAC inhibitors - cell viability counter screen (AID 1259365). Put shortly:
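Wild-type HCT-116 cells, 1,500/well, cultured overnight, then compound-treated 2 h at 37 C. Viability measured as ATP luminescence with CellTiter-Glo after 30 min at room temperature.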

A short description of experiment [13]: qHTS assay to identify small molecule agonists of the sonic hedgehog signaling (Shh) pathway - cell viability counter screen (AID 1259366). Further: nearly all actives have a fitted effect of over 50% in size. Put shortly: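 NIH/3T3-derived Gli1-Luc reporter cells, 2,000 per well, received compound after 4 h and were treated about 23 h at 37C. Viability measured in the same wells by CellTiter-Fluor fluorescence after 1 h.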
The nature of experiment [14]: qHTS assay to identify small molecule antagonists of the sonic hedgehog signaling (Shh) pathway - cell viability counter screen (AID 1259367). Further: nearly all actives have a fitted effect of over 55% in size. In short, it runs like this: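 Using CellTiter-Fluor, viability of Gli1-Luc reporter 3T3 cells is read by fluorescence in the wells used for the Shh luciferase assay. Treatment lasts 23 hr with conditioned medium, then reagent 1 hr at 37C.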

A short description of experiment [15]: qHTS assay to identify small molecule agonists of the sonic hedgehog signaling (Shh) pathway (AID 1259368; calls by dose curve; further: series mostly up to about 92 µM; nearly all actives have a fitted effect of over 15% in size). In short, it runs like this:
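NIH/3T3-derived 3T3Gli1-Luc cells carrying a stably integrated Gli1 response element–firefly luciferase reporter were plated, left 4 hr at 37 C, then given compounds in DMSO for 24 hr. Luminescence was read 30 min after adding luciferase reagent.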

Experiment [16] can be described thus: qHTS RealTime-Glo MT Cell Viability Assay in HEK293 cells - 24 hour (AID 1224886). In short, it runs like this:
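Homogeneous bioluminescent viability format in HEK293 cells (600 cells/well). Following 5 h at 37 C/5% CO2, 23 nL compound was pintooled; the signal was measured repeatedly during 40 h incubation.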

Experiment [17] in a line: qHTS assay to identify small molecule antagonists of the sonic hedgehog signaling (Shh) pathway (AID 1259369; calls by dose curve; further: nearly all actives have a fitted effect of over 45% in size). Put shortly:
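NIH/3T3-derived 3T3Gli1-Luc cells with stably integrated Gli1-Luc reporter were preincubated 4hr at 37 C, then given compounds in DMSO plus Shh conditioned medium and incubated 24hr. Firefly luciferase luminescence read after 30min reagent at room temperature.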

Experiment [18] has as its target Androgen receptor (Homo sapiens) (UniProt P10275). The experiment is described as follows: qHTS assay to identify small molecule antagonists of the androgen receptor (AR) signaling pathway using the MDA cell line in the presence of 0.5 nM R1881 (AID 1259243). Further: nearly all actives have a fitted effect of over 50% in size. Put shortly:
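MDA-kb2 human breast carcinoma cells carrying an MMTV-luciferase reporter (AR- and GR-responsive) were plated, rested 5 hr at 37C, dosed with compounds, then stimulated with 0.5 nM R1881 (final) for 16 hr; luminescence was read after ONE-Glo.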

The nature of experiment [19]: qHTS assay to identify small molecule phospholipidosis (PLD) inducers (AID 1259344; active means well fitted curve in the direction sought with a large enough effect; an effect the other way counts as inactive or inconclusive). In short, it runs like this:
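Fluorescent phospholipid staining (LipidTOX Red) measured by automated microscopy in fixed HepG2 cells after 24 h treatment; nuclei counterstained with Hoechst 33342; amiodarone as reference inducer.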

Experiment [20] concerns the target Estrogen receptor (Homo sapiens) (UniProt P03372). The experiment is described as follows: qHTS assay to identify small molecule antagonists of the estrogen receptor alpha (ER-alpha) signaling pathway using the BG1 cell line in the presence of 0.1 nM 17-beta-estradiol (AID 1259244). Further: nearly all actives have a fitted effect of over 50% in size. In short, it runs like this: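 VM7Luc4E2 cells (endogenous full-length ER-alpha, stable 4xERE-luciferase) were grown 5 days in phenol red-free medium with charcoal-stripped FBS, then exposed 22 h at 37C to compounds plus 0.1 nM (final) 17beta-estradiol; ONE-Glo luminescence read-out.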

Estrogen receptor (Homo sapiens), sequence (P03372 whole entry, looked up): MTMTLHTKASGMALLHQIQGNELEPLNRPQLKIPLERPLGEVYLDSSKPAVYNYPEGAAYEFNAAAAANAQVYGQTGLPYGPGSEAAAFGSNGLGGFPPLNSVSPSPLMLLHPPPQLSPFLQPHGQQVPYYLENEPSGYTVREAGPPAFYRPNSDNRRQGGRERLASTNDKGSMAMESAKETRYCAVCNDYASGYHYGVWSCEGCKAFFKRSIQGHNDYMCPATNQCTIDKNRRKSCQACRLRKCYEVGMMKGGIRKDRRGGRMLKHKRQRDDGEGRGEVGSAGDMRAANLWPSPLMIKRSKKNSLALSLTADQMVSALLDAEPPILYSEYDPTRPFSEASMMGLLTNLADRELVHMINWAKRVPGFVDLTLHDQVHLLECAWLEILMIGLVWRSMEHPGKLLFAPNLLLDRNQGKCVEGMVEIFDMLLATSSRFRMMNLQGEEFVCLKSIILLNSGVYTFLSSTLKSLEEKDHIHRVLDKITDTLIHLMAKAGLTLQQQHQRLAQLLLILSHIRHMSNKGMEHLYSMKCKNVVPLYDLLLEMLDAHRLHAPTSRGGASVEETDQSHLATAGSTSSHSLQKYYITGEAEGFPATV
Androgen receptor (Homo sapiens), sequence (P10275 whole entry, looked up): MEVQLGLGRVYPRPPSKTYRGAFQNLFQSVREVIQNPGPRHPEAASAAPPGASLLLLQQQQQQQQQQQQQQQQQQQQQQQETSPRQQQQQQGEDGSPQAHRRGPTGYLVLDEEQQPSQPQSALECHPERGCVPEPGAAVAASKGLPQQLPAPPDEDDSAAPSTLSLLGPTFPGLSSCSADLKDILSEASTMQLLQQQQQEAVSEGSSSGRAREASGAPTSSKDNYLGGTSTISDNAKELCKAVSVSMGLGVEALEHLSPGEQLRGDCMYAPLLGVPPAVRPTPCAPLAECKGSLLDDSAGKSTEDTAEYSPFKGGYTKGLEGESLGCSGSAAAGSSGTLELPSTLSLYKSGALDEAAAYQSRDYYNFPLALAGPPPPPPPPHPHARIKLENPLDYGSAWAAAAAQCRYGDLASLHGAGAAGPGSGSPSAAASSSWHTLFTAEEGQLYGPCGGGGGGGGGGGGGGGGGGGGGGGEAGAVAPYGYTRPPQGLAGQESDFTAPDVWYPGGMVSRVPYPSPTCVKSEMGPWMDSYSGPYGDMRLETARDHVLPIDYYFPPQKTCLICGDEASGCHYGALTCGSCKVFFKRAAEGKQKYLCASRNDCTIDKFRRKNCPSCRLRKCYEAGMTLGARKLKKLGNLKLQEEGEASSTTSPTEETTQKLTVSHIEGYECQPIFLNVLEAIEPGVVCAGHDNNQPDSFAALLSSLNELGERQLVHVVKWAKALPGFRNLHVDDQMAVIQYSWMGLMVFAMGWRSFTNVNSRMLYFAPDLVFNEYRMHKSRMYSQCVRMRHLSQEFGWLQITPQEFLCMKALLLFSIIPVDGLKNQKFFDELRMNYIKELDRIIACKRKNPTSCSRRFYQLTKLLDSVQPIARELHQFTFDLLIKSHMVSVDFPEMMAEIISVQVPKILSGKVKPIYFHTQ

As to `CC/C(=C\C(=N/O)C(N)=O)C(C)[N+](=O)[O-]` (stereo not given), the Potency result in experiment [1], in experiment [2], in [3], in experiment [4], in experiment [5] and in experiment [6] was “inactive” in each case. In addition, the Potency entry in experiment [7], in [8], in experiment [9], in experiment [10], in experiment [11] and in experiment [13] was “inactive” in each case. The Potency entry in [14] is “inactive”. The call in experiment [12] and in [15] was inactive.
On to `N#CCc1cccc(C(F)(F)F)c1`, for which the Potency entry in experiment [1], in [2], in experiment [3], in [16], in experiment [5] and in experiment [6] was “inactive” in each case. The Potency entry in [7], in experiment [8], in [9], in [10], in experiment [11] and in [13] was “inactive” in each case. Further, the Potency result in experiment [14] and in experiment [17] was “inactive” in each case. Besides, the call in experiment [12] and in experiment [15] was inactive.
Consider `CC[C@]12CCCN3CCc4c(n(c5ccccc45)C(=O)C1)[C@@H]32`, for which the Potency entry in experiment [1], in [3], in experiment [4], in experiment [6], in experiment [7] and in [8] was “inactive” each time. Further, the Potency result in experiment [9], in [10], in experiment [18], in experiment [19] and in [11] was “inactive” each time. For the same compound, the Potency in experiment [2] was 6.74 µM (active). Also, the call in experiment [12] and in [15] was inactive.
With `CCCCOC(=O)/C=C\C(=O)OCCCC`, the Potency result in [1], in [2], in [3], in experiment [16], in experiment [5] and in experiment [6] was “inactive” throughout. For the same compound, the Potency entry in experiment [7], in [8], in experiment [9], in experiment [10], in experiment [20] and in experiment [11] was “inactive” throughout. In addition, the Potency result in [14] and in experiment [17] was “inactive” in each case. Also, the compound was classed as inactive in experiment [12] and in experiment [15].
`COc1ccc2[nH]c(S(=O)Cc3ncc(C)c(OC)c3C)nc2n1` (stereo not given): the Potency result in experiment [1], in [2], in experiment [3], in experiment [4], in experiment [5] and in [6] was “inactive” throughout. The Potency result in experiment [7], in experiment [8], in experiment [9], in experiment [10], in experiment [19] and in experiment [11] was “inactive” throughout. In addition, the Potency entry in experiment [13], in experiment [14] and in [17] was “inactive” each time. Moreover, the compound was classed as inactive in experiment [12] and in [15].
As for `COC(=O)CSc1cc(N=c2sc(=O)n3n2CCCC3)c(F)cc1Cl`, the Potency result in experiment [1], in [2], in experiment [3], in experiment [4], in [5] and in [7] was “inactive” each time. The Potency entry in experiment [8], in [9], in experiment [10], in [18], in experiment [11] and in [14] was “inactive” throughout. Further, in experiment [17], the Potency entry is “inactive”. Also, the outcome in [12] and in [15] was inactive.
On to `CCOC(=O)CC(=O)c1cc(F)c(Cl)nc1Cl`, for which the Potency result in [1], in [2], in [3], in experiment [4], in experiment [5] and in experiment [7] was “inactive” throughout. Besides, the Potency entry in [8], in experiment [10], in experiment [20], in experiment [11], in [13] and in [14] was “inactive” each time. In addition, the Potency entry in experiment [17] is “inactive”. For the same compound, the compound was called inactive in [12] and in [15].
Consider `SC1CCCC1`, for which the Potency entry in experiment [1], in experiment [2], in [3], in experiment [16], in experiment [5] and in [6] was “inactive” each time. For the same compound, the Potency result in [7], in experiment [8], in experiment [9], in experiment [10], in [20] and in experiment [11] was “inactive” each time. Also, the Potency result in experiment [13], in [14] and in experiment [17] was “inactive” throughout. Besides, the outcome in experiment [12] and in [15] was inactive.
Regarding `CN(C(=O)CCCOc1ccc2[nH]c(=O)ccc2c1)C1CCCCC1`, the Potency entry in [1], in experiment [2], in experiment [3], in experiment [4], in [5] and in [6] was “inactive” throughout. Besides, the Potency result in [7], in experiment [8], in experiment [9], in experiment [10], in experiment [19] and in [11] was “inactive” in each case. Further, in [13], the Potency entry was “inactive”. Besides, the call in experiment [12] and in [15] was inactive.
